Records with an inconclusive call do not appear. A number with no mark means an inactive call. Calls of active or inactive are those of the source.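 How the source made its calls, unless noted: active means compounds whose dose-response curve shows a full or clear partial loss of cell viability, called from curve shape rather than a numeric limit; inconclusive means weak partial curves or an effect only at the top dose; inactive means no dose-dependent loss of viability.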 Some results are limits rather than exact numbers.
Potency means the concentration at half of the fitted maximal effect.

One assay can be described thus: Cell Viability - BJ (AID 421; calls by dose curve;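 further: cells exposed to compound for 40 hours at 37 °C before readout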). Conditions: BJ fibroblast viability, qHTS. In a few lines:
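Normal human BJ foreskin fibroblasts, 1500/well in complete medium, treated 40 hr at 37 °C. Cellular ATP by CellTiter-Glo luminescence; normalized to DMSO and 100 uM tamoxifen, AC50 from Hill fit.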
`Oc1cccc(Cl)c1Cl`: the Potency was over 92 µM.

For `CCC/C=N/O`, the Potency was over 92 µM.

Consider `Nc1cccc2ccccc12`, for which the Potency is over 92 µM.

For the compound `Cc1cnc[nH]1`, the Potency is over 92 µM.

For the compound `CN(C)N=O`, the Potency was over 92 µM.

Consider `COc1c(C(C)(C)C)cc([N+](=O)[O-])c(C)c1[N+](=O)[O-]`, for which the Potency was over 92 µM.

As for `C=C(Cl)CCl`, the Potency was over 92 µM.

Consider `ClCCOCOCCCl`, for which the Potency was over 92 µM.

On to `CC12CC1(C)C(=O)N(c1cc(Cl)cc(Cl)c1)C2=O` (configuration not stated), for which the Potency was over 92 µM.

With `CC(C)(Cl)[N+](=O)[O-]`, the Potency was over 92 µM.

Turning to `Cl/C=C/Cl`, the Potency was over 92 µM.

For `CCCCOCC1CO1` (configuration not stated), the Potency is over 92 µM.

Consider `O=C(O)c1cccc(Cl)c1`, for which the Potency is over 92 µM.

Consider `C1CC2OC2CC1C1CO1` (configuration not stated), for which the Potency is over 92 µM.

As to `Brc1cccc(-c2ccccc2)c1`, the Potency is over 92 µM.

As for `Oc1c(Cl)cccc1Cl`, the Potency is over 92 µM.

On to `ClCCOCCCl`, for which the Potency was over 92 µM.

For `CCNCC`, the Potency is over 92 µM.

With `CC(C)C#N`, the Potency was over 92 µM.

As for `Cl/C=C\Cl`, the Potency was over 92 µM.

In the case of `c1ccc2c(c1)CCNC2`, the Potency is over 92 µM.

With `CCBr`, the Potency was over 92 µM.

Take `O=[N+]([O-])c1ccc(Cl)c(Cl)c1Cl`: the Potency is over 92 µM.

For the compound `N#CCCC#N`, the Potency is over 92 µM.

Take `Cc1ccccc1[N+](=O)[O-]`: the Potency was over 92 µM.

Consider `OCCBr`, for which the Potency was over 92 µM.

Regarding `C=CC(=O)OCCN(C)C`, the Potency is over 92 µM.

For `CC(C)(C)C(O)(CCc1ccc(Cl)cc1)Cn1cncn1` (configuration not stated), the Potency was over 92 µM.

Regarding `N#CCCCCC#N`, the Potency is over 92 µM.

With `CN=C=O`, the Potency was over 92 µM.

For the compound `c1ccc(C2CO2)cc1` (configuration not stated), the Potency was over 92 µM.

Turning to `CCCCCC[N+](=O)[O-]`, the Potency was over 92 µM.

For `OCC(Cl)CCl` (configuration not stated), the Potency was over 92 µM.

In the case of `COc1ccc(C=O)cc1`, the Potency is over 92 µM.

On to `Nc1ccc(Cl)c(Cl)c1`, for which the Potency is over 92 µM.

Consider `CC(=O)[O-].CC(=O)[O-].CC(=O)[O-].[Cr+3]`, for which the Potency was over 92 µM.

As for `CC(=O)CCC(C)=O`, the Potency was over 92 µM.

For the compound `C=CC(=O)OCC(CC)CCCC` (configuration not stated), the Potency is over 92 µM.

Regarding `CC(C#N)CCC#N` (configuration not stated), the Potency was over 92 µM.

A short description of the next assay: Cell Viability - Jurkat (AID 426;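 active means dose-dependent loss of cell ATP signal giving a full or clear fitted curve, ranked by lower potency value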). Conditions: qHTS. In a few lines:
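Cytotoxicity taken as drop in cellular ATP (CellTiter-Glo luminescence, 20 min room temperature) after 40 hr, 37C treatment of 5000 Jurkat Clone E6-1 cells per well; concentration-response fitted with Hill equation for AC50.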
(In general: In qHTS, concentration-response curves come from the screen itself.)
`Oc1cccc(Cl)c1Cl`: the Potency is over 92 µM.

Regarding `CCC/C=N/O`, the Potency was over 92 µM.

In the case of `Nc1cccc2ccccc12`, the Potency is 33 µM (active).

Take `Cc1cnc[nH]1`: the Potency is over 92 µM.

Regarding `CN(C)N=O`, the Potency was over 92 µM.

Turning to `COc1c(C(C)(C)C)cc([N+](=O)[O-])c(C)c1[N+](=O)[O-]`, the Potency was over 92 µM.

For `C=C(Cl)CCl`, the Potency was over 92 µM.

`ClCCOCOCCCl`: the Potency is over 92 µM.

For the compound `CC12CC1(C)C(=O)N(c1cc(Cl)cc(Cl)c1)C2=O` (configuration not stated), the Potency is over 92 µM.

As to `CC(C)(Cl)[N+](=O)[O-]`, the Potency was over 92 µM.

In the case of `Cl/C=C/Cl`, the Potency is over 92 µM.

Take `CCCCOCC1CO1` (configuration not stated): the Potency was over 92 µM.

Turning to `O=C(O)c1cccc(Cl)c1`, the Potency was over 92 µM.

For `C1CC2OC2CC1C1CO1` (configuration not stated), the Potency was over 92 µM.

Turning to `Brc1cccc(-c2ccccc2)c1`, the Potency was over 92 µM.

As to `Oc1c(Cl)cccc1Cl`, the Potency is over 92 µM.

For the compound `ClCCOCCCl`, the Potency is over 92 µM.

In the case of `CCNCC`, the Potency is over 92 µM.

For the compound `CC(C)C#N`, the Potency is over 92 µM.

For the compound `Cl/C=C\Cl`, the Potency is over 92 µM.

Consider `c1ccc2c(c1)CCNC2`, for which the Potency is over 92 µM.

As to `CCBr`, the Potency was over 92 µM.

In the case of `O=[N+]([O-])c1ccc(Cl)c(Cl)c1Cl`, the Potency is over 92 µM.

On to `N#CCCC#N`, for which the Potency was over 92 µM.

Take `Cc1ccccc1[N+](=O)[O-]`: the Potency is over 92 µM.

Take `OCCBr`: the Potency is over 92 µM.

As for `C=CC(=O)OCCN(C)C`, the Potency is over 92 µM.

As to `CC(C)(C)C(O)(CCc1ccc(Cl)cc1)Cn1cncn1` (configuration not stated), the Potency was over 92 µM.

As to `N#CCCCCC#N`, the Potency was over 92 µM.

Regarding `CN=C=O`, the Potency was over 92 µM.

With `c1ccc(C2CO2)cc1` (configuration not stated), the Potency was over 92 µM.

With `CCCCCC[N+](=O)[O-]`, the Potency was over 92 µM.

For `OCC(Cl)CCl` (configuration not stated), the Potency was over 92 µM.

Regarding `COc1ccc(C=O)cc1`, the Potency was over 92 µM.

Regarding `Nc1ccc(Cl)c(Cl)c1`, the Potency is over 92 µM.

In the case of `CC(=O)[O-].CC(=O)[O-].CC(=O)[O-].[Cr+3]`, the Potency was over 92 µM.

On to `CC(=O)CCC(C)=O`, for which the Potency was over 92 µM.

Turning to `C=CC(=O)OCC(CC)CCCC` (configuration not stated), the Potency was over 92 µM.

For the compound `CC(C#N)CCC#N` (configuration not stated), the Potency was over 92 µM.

The next assay in a line: Cell Viability - Hek293 (AID 427).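 Further: cells exposed to compound for 40 hours at 37 °C before reading.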 Conditions: qHTS. In a few lines:
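HEK293 cells in complete medium were exposed to compound for 40 hr at 37 °C, then cellular ATP was read by CellTiter-Glo luminescence. Data were normalized to DMSO (basal) and 100 uM tamoxifen (100% inhibition), and AC50 came from Hill fits.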
With `Oc1cccc(Cl)c1Cl`, the Potency is over 92 µM.

For `CCC/C=N/O`, the Potency was over 92 µM.

As to `Nc1cccc2ccccc12`, the Potency is over 92 µM.

As for `Cc1cnc[nH]1`, the Potency is over 92 µM.

`CN(C)N=O`: the Potency was over 92 µM.

On to `COc1c(C(C)(C)C)cc([N+](=O)[O-])c(C)c1[N+](=O)[O-]`, for which the Potency was over 92 µM.

Regarding `C=C(Cl)CCl`, the Potency was over 92 µM.

Take `ClCCOCOCCCl`: the Potency is over 92 µM.

In the case of `CC12CC1(C)C(=O)N(c1cc(Cl)cc(Cl)c1)C2=O` (configuration not stated), the Potency was over 92 µM.

As for `CC(C)(Cl)[N+](=O)[O-]`, the Potency is over 92 µM.

In the case of `Cl/C=C/Cl`, the Potency was over 92 µM.

`CCCCOCC1CO1` (configuration not stated): the Potency is over 92 µM.

Turning to `O=C(O)c1cccc(Cl)c1`, the Potency is over 92 µM.

As for `C1CC2OC2CC1C1CO1` (configuration not stated), the Potency is over 92 µM.

In the case of `Brc1cccc(-c2ccccc2)c1`, the Potency was over 92 µM.

With `Oc1c(Cl)cccc1Cl`, the Potency was over 92 µM.

On to `ClCCOCCCl`, for which the Potency is over 92 µM.

Take `CCNCC`: the Potency is over 92 µM.

Turning to `CC(C)C#N`, the Potency was over 92 µM.

For `Cl/C=C\Cl`, the Potency is over 92 µM.

For `c1ccc2c(c1)CCNC2`, the Potency is over 92 µM.

Consider `CCBr`, for which the Potency is over 92 µM.

For the compound `O=[N+]([O-])c1ccc(Cl)c(Cl)c1Cl`, the Potency was over 92 µM.

Consider `N#CCCC#N`, for which the Potency was over 92 µM.

With `Cc1ccccc1[N+](=O)[O-]`, the Potency is over 92 µM.

Take `OCCBr`: the Potency is over 92 µM.

For the compound `C=CC(=O)OCCN(C)C`, the Potency was over 92 µM.

In the case of `CC(C)(C)C(O)(CCc1ccc(Cl)cc1)Cn1cncn1` (configuration not stated), the Potency was over 92 µM.

On to `N#CCCCCC#N`, for which the Potency is over 92 µM.

In the case of `CN=C=O`, the Potency is over 92 µM.

Turning to `c1ccc(C2CO2)cc1` (configuration not stated), the Potency is over 92 µM.

Take `CCCCCC[N+](=O)[O-]`: the Potency is over 92 µM.

On to `OCC(Cl)CCl` (configuration not stated), for which the Potency was over 92 µM.

With `COc1ccc(C=O)cc1`, the Potency is over 92 µM.

As to `Nc1ccc(Cl)c(Cl)c1`, the Potency was over 92 µM.

As to `CC(=O)[O-].CC(=O)[O-].CC(=O)[O-].[Cr+3]`, the Potency is over 92 µM.

For `CC(=O)CCC(C)=O`, the Potency was over 92 µM.

As for `C=CC(=O)OCC(CC)CCCC` (configuration not stated), the Potency is over 92 µM.

Turning to `CC(C#N)CCC#N` (configuration not stated), the Potency was over 92 µM.
